The values below come from PubChem BioAssay AID1224903 (Bradner/Qi Labs at DFCI, 2016).

Molecules are shown by their SMILES. Out of some 66,000 compounds screened, about 720 (1.1%) were called active. No stated cut-off is given here; in the data, active means normalised signal below about 0.5; inactive means the rest, inconclusive results apart. The sample as a whole holds a higher share of actives than the screen did.

For this assay, the target named is Chromobox protein homolog 7 (Homo sapiens) (UniProt O95931). As to the kind of experiment: CBX7 chromodomain binding inhibitors, primary screen, biochemical, AlphaScreen (AID 1224903). To be noted: AlphaScreen His6-CBX7 / biotin-H3K27me3 peptide binding, stronger effect = lower value; z-score: measured here: z-score of CBX7 signal. Background: Bead proximity is the source of the signal in Alpha formats.
Sequence of Chromobox protein homolog 7 (Homo sapiens) (O95931 whole entry, looked up): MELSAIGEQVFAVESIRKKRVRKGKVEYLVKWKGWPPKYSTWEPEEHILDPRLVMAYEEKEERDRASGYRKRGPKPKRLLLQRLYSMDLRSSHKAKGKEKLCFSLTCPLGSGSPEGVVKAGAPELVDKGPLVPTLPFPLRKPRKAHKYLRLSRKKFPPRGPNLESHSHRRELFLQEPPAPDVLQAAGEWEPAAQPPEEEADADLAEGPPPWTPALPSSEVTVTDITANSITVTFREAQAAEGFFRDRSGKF
For `O=C(Nc1ccccc1F)c1cc2c(s1)-c1ccccc1OC2`, the normalised signal (fraction of DMSO) was 1.53 (inactive) and the z-score was determined as 15.1.
Taken in the same sequence, the figures for `CCOc1ccc2nc(C)cc(Nc3ccc(OC)c(OC)c3)c2c1` were 0.818 (inactive) and -2.64.
Taken in the same sequence, the figures for `CCCCN(CC)CCCNC(=O)C1CCN(C(=O)c2cc3sccc3n2C)CC1` were 0.959 (inactive) and -0.744.
Taken in the same sequence, the figures for `COc1ccc(OC)c(S(=O)(=O)NCCc2c(C)[nH]c3ccc(C)cc23)c1` were 0.427 (active) and -0.571.
Take `Cc1ccc(Cl)cc1N1CCN(C(=O)Cn2ncc3c2-c2ccccc2OC3)CC1`: the normalised signal (fraction of DMSO) was 0.728 (inactive) and the z-score was found to be -7.81.
Taken in the same sequence, the figures for `CCOc1ccc(-n2ccnc2SCC(=O)Nc2ccc(C)cc2C)cc1` were 0.963 (inactive) and -0.292.
Regarding `c1ccc(SCCc2ccc3cc(-c4ccccc4)cn3c2)cc1`, the normalised signal (fraction of DMSO) is 0.986 (inactive) and the z-score was determined as -0.335.
Taken in the same sequence, the figures for `COc1ccc(-c2noc(CCC(=O)NCc3cccc(OC)c3)n2)cc1` were 0.872 (inactive) and -1.96.
Taken in the same sequence, the figures for `Cc1ccc(Nc2nc(-c3ccccc3)c3cc(Cl)ccc3n2)cc1` were 1.7 (inactive) and 11.8.
Taken in the same sequence, the figures for `COc1ccc(-n2c3c(cc(C(=O)NC(C)(C)C)c2=O)C(=O)CC(C)(C)C3)cc1` were 1.06 (inactive) and 0.667.
For `CCCNC(=O)c1nn2c(C(F)(F)F)cc(-c3ccco3)nc2c1Br`, the normalised signal (fraction of DMSO) is 1.09 (inactive) and the z-score amounted to 2.47.
For the compound `CCOc1ccc(-n2ccnc2SCC(=O)Nc2ccccc2F)cc1`, the normalised signal (fraction of DMSO) is 0.617 (inactive) and the z-score stood at -0.508.
Taken in the same sequence, the figures for `CCC1CCCCN1S(=O)(=O)c1ccc(C(=O)Nc2nnc(COC)o2)cc1` (configuration not stated) were 0.727 (inactive) and -7.33.
In the case of `Cc1ccc(CNc2oc(-c3ccc(F)cc3)nc2C#N)cc1`, the normalised signal (fraction of DMSO) was 0.934 (inactive) and the z-score was -2.3.
Taken in the same sequence, the figures for `COc1ccc(-c2[nH]c(-c3ccc(C)cc3)nc2SCC(=O)Nc2ccc(F)cc2)cc1OC` were 0.756 (inactive) and -11.6.
Taken in the same sequence, the figures for `Cc1ccc(-c2nc(Nc3ccccc3)sc2C)cc1` were 0.99 (inactive) and -0.257.
